In PubChem BioAssay (Tox21):
Results filed as inconclusive are left out. Activity calls are given as the source filed them. Calls follow the shape of the dose curve; as a rule, active = well fitted curve in the direction sought with a large enough effect in the repeat runs; inconclusive = weak or mixed curves; inactive = no such curve, though single readings can be large; an effect the other way counts as inactive or inconclusive.

Assays:
[1] = qHTS RealTime-Glo MT Cell Viability Assay in HepG2 cells - 24 hour (AID 1224867); also: nearly all actives have a fitted effect of over 50% in size
Outline: (§1)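 HepG2 cells were seeded at 600 cells/well together with NanoLuc luciferase and a cell-permeant prosubstrate, preincubated 5 h at 37 C/5% CO2, then pin-dosed with compounds in DMSO. Nonlytic luminescence from viable cells was read at each time point.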

[2] = qHTS RealTime-Glo MT Cell Viability Assay in HEK293 cells - 32 hour (AID 1224868); also: top concentration of the series differs between compounds; nearly all actives have a fitted effect of over 50% in size
Outline: (§2)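 HEK293 cells were seeded at 600 cells/well together with NanoLuc luciferase and cell-permeant prosubstrate, preincubated 5 h at 37 C/5% CO2, then given compound in DMSO by pintool. Luminescence from viable-cell prosubstrate reduction was read repeatedly over 40 h.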

[3] = A CellTox Green Cytotoxicity Assay to monitor cytotoxicity in HEK293 cells - 0 hour (AID 1224869); also: nearly all actives have a fitted effect of over 50% in size
Outline: (§3)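 Nonlytic real-time cytotoxicity: HEK293 + CellTox Green reagent plated, 5 h preincubation, pintool compound addition (23 nL in DMSO), 37 C for 40 h, fluorescence measured at successive time points.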

[4] = qHTS RealTime-Glo MT Cell Viability Assay in HepG2 cells - 40 hour (AID 1224870); also: nearly all actives have a fitted effect of over 50% in size
Outline: (§4)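 HepG2 cells mixed with RealTime-Glo MT reagents (NanoLuc plus cell-permeant prosubstrate) were seeded at 600 cells/well, incubated 5 h at 37 C/5% CO2, then pinned with compounds in DMSO; nonlytic luminescence tracked viability during 40 h treatment.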

[5] = A CellTox Green Cytotoxicity Assay to monitor cytotoxicity in HEK293 cells - 40 hour (AID 1224871); also: nearly all actives have a fitted effect of over 45% in size
Outline: as §3

[6] = qHTS RealTime-Glo MT Cell Viability Assay in HEK293 cells - 16 hour (AID 1224872)
Outline: as §2

[7] = qHTS RealTime-Glo MT Cell Viability Assay in HepG2 cells - 8 hour (AID 1224873); also: nearly all actives have a fitted effect of over 55% in size
Outline: as §4

[8] = qHTS RealTime-Glo MT Cell Viability Assay in HEK293 cells - 40 hour (AID 1224874); conditions: RealTime-Glo luminescence, stronger effect = lower value; also: nearly all actives have a fitted effect of over 50% in size
Outline: (§5)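 Cells were seeded together with NanoLuc luciferase and a prosubstrate that viable cells reduce to a luciferase substrate. After a 5 h incubation at 37 C/5% CO2, compounds were added and luminescence was measured repeatedly during 40 h of treatment.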

[9] = A CellTox Green Cytotoxicity Assay to monitor cytotoxicity in HEK293 cells - 24 hour (AID 1224875); also: series mostly up to about 77 µM; nearly all actives have a fitted effect of over 45% in size
Outline: as §3

[10] = A CellTox Green Cytotoxicity Assay to monitor cytotoxicity in HepG2 cells - 16 hour (AID 1224876); also: nearly all actives have a fitted effect of over 45% in size
Outline: (§6)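 Read-out is fluorescence of a cyanine dye excluded from live cells that stains DNA of dead HepG2 cells, with signal proportional to cytotoxicity. Plates were read at 0, 8, 16, 24, 32 and 40 h after compound addition.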

[11] = qHTS RealTime-Glo MT Cell Viability Assay in HepG2 cells - 32 hour (AID 1224877); also: nearly all actives have a fitted effect of over 55% in size
Outline: as §1

[12] = A CellTox Green Cytotoxicity Assay to monitor cytotoxicity in HepG2 cells - 24 hour (AID 1224878); also: nearly all actives have a fitted effect of over 45% in size
Outline: as §6

[13] = A CellTox Green Cytotoxicity Assay to monitor cytotoxicity in HepG2 cells - 40 hour (AID 1224879); also: nearly all actives have a fitted effect of over 40% in size
Outline: as §6

[14] = qHTS RealTime-Glo MT Cell Viability Assay in HEK293 cells - 0 hour (AID 1224880)
Outline: as §5

[15] = A CellTox Green Cytotoxicity Assay to monitor cytotoxicity in HEK293 cells - 32 hour (AID 1224881); also: nearly all actives have a fitted effect of over 40% in size
Outline: as §3

[16] = A CellTox Green Cytotoxicity Assay to monitor cytotoxicity in HepG2 cells - 0 hour (AID 1224882); also: nearly all actives have a fitted effect of over 35% in size
Outline: as §6

[17] = A CellTox Green Cytotoxicity Assay to monitor cytotoxicity in HepG2 cells - 32 hour (AID 1224883); also: nearly all actives have a fitted effect of over 50% in size
Outline: as §6

[18] = A CellTox Green Cytotoxicity Assay to monitor cytotoxicity in HEK293 cells - 8 hour (AID 1224884); also: nearly all actives have a fitted effect of over 35% in size
Outline: as §3

[19] = qHTS RealTime-Glo MT Cell Viability Assay in HepG2 cells - 16 hour (AID 1224885); also: nearly all actives have a fitted effect of over 50% in size
Outline: as §1

[20] = qHTS RealTime-Glo MT Cell Viability Assay in HEK293 cells - 24 hour (AID 1224886)
Outline: as §2
% is scaled to controls: 0 for no effect and ±100 for the full control effect.

Cc1ccc(O)c(C(=O)c2ccccc2)c1
inactive: outcome [1] | outcome [2] | outcome [3] | outcome [4] | Potency [5] | outcome [6] | outcome [7] | max response [8] -5.5% | Potency [9] | Potency [10] | outcome [11] | Potency [12] | Potency [13] | Potency [14] | Potency [15] | Potency [16] | Potency [17] | Potency [18] | outcome [19] | outcome [20]

COC(=O)c1ccc(NC(C)=O)cc1OC
inactive: outcome [1] | outcome [2] | outcome [3] | outcome [4] | Potency [5] | outcome [6] | outcome [7] | max response [8] 3.94% | Potency [9] | Potency [10] | outcome [11] | Potency [12] | Potency [13] | Potency [14] | Potency [15] | Potency [16] | Potency [17] | Potency [18] | outcome [19] | outcome [20]

O=CN1CCCCC1
inactive: outcome [1] | outcome [2] | outcome [3] | outcome [4] | Potency [5] | outcome [6] | outcome [7] | max response [8] 1.3% | Potency [9] | Potency [10] | outcome [11] | Potency [12] | Potency [13] | Potency [14] | Potency [15] | Potency [16] | Potency [17] | outcome [19] | outcome [20]

NS(=O)(=O)c1cc2c(cc1C(F)(F)F)NCNS2(=O)=O
inactive: outcome [1] | outcome [2] | outcome [3] | outcome [4] | Potency [5] | outcome [6] | outcome [7] | max response [8] 14.4% | Potency [9] | Potency [10] | outcome [11] | Potency [12] | Potency [13] | Potency [14] | Potency [15] | Potency [16] | Potency [17] | outcome [19] | outcome [20]

O=S(=O)(O)c1ccc(Cl)cc1
inactive: outcome [1] | outcome [2] | outcome [3] | outcome [4] | Potency [5] | outcome [6] | outcome [7] | max response [8] 0.949% | Potency [9] | Potency [10] | outcome [11] | Potency [12] | Potency [13] | Potency [14] | Potency [15] | Potency [16] | Potency [17] | Potency [18] | outcome [19]

CCCC(=O)OC
inactive: outcome [1] | outcome [2] | outcome [3] | outcome [4] | Potency [5] | outcome [6] | outcome [7] | max response [8] -2.73% | Potency [9] | Potency [10] | outcome [11] | Potency [12] | Potency [13] | Potency [14] | Potency [15] | Potency [16] | Potency [17] | Potency [18] | outcome [19] | outcome [20]

C[n+]1ccccc1/C=N/O
inactive: outcome [1] | outcome [2] | outcome [3] | outcome [4] | Potency [5] | outcome [6] | outcome [7] | max response [8] 0.0286% | Potency [9] | Potency [10] | outcome [11] | Potency [12] | Potency [13] | Potency [14] | Potency [15] | Potency [16] | Potency [17] | Potency [18] | outcome [19]

Nc1ccc(C(=O)NCC(=O)O)cc1
inactive: outcome [1] | outcome [2] | outcome [3] | outcome [4] | Potency [5] | outcome [6] | outcome [7] | max response [8] -0.411% | Potency [9] | Potency [10] | outcome [11] | Potency [12] | Potency [13] | Potency [14] | Potency [15] | Potency [16] | Potency [17] | Potency [18] | outcome [19]

CC(=O)c1ccc(O)c(C(N)=O)c1
inactive: outcome [1] | outcome [2] | outcome [3] | outcome [4] | Potency [5] | outcome [6] | outcome [7] | max response [8] 2.03% | Potency [9] | Potency [10] | outcome [11] | Potency [12] | Potency [13] | Potency [14] | Potency [15] | Potency [16] | Potency [17] | Potency [18] | outcome [19] | outcome [20]

COC(C)(C)CC(C)=O
inactive: outcome [1] | outcome [2] | outcome [3] | outcome [4] | Potency [5] | outcome [6] | outcome [7] | max response [8] 1.4% | Potency [9] | Potency [10] | outcome [11] | Potency [12] | Potency [13] | Potency [14] | Potency [15] | Potency [16] | Potency [17] | outcome [19] | outcome [20]

CCC(C)SSC(C)CC (configuration not stated)
inactive: outcome [1] | outcome [2] | outcome [3] | outcome [4] | Potency [5] | outcome [6] | outcome [7] | max response [8] 3.14% | Potency [9] | Potency [10] | outcome [11] | Potency [12] | Potency [13] | Potency [14] | Potency [15] | Potency [16] | Potency [17] | outcome [19] | outcome [20]

CCCCCCCCCCCC(C)=O
inactive: outcome [1] | outcome [2] | outcome [3] | outcome [4] | Potency [5] | outcome [6] | outcome [7] | max response [8] 0.63% | Potency [9] | Potency [10] | outcome [11] | Potency [12] | Potency [13] | Potency [14] | Potency [15] | Potency [16] | Potency [17] | Potency [18] | outcome [19] | outcome [20]

CCOCCOCCOC(C)=O
inactive: outcome [1] | outcome [2] | outcome [3] | outcome [4] | Potency [5] | outcome [6] | outcome [7] | max response [8] 7.47% | Potency [9] | Potency [10] | outcome [11] | Potency [12] | Potency [13] | Potency [14] | Potency [15] | Potency [16] | Potency [17] | Potency [18] | outcome [19] | outcome [20]

CCC(=O)OCCOc1ccccc1
inactive: outcome [1] | outcome [2] | outcome [3] | outcome [4] | Potency [5] | outcome [6] | outcome [7] | max response [8] 5.48% | Potency [9] | Potency [10] | outcome [11] | Potency [12] | Potency [13] | Potency [14] | Potency [15] | Potency [16] | Potency [17] | Potency [18] | outcome [19]
